From PubChem BioAssay (NCATS)
Records with an inconclusive call do not appear. The source made the active and inactive calls. The call rests on the fitted dose curve; in most records, active means well fitted cell-killing curve with a large enough effect; inconclusive means small, poorly fitted or top-dose-only effect, or effect the other way; inactive means no such curve, though single readings can be large or run the other way.

Legend:
[1] = Quantitative High-Throughput drug screen in 47 multiple myeloma cell lines against the NCATS MIPE library collection: KMS28PE_JCRB cell viability assay (AID 1918983); further: nearly all actives have a fitted effect of over 35% in size; further: potency means the concentration at half of the fitted maximal effect
Procedure, shortened: (§1)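 ATP-based CellTiter-Glo luminescence after 48 h drug exposure (37 °C, 5% CO2) of 500 myeloma cells per well. DMSO-only wells set 100% viability, media-only wells 0%; MIPE 4.0 library added by pin tool.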

[2] = Quantitative High-Throughput drug screen in 47 multiple myeloma cell lines against the NCATS MIPE library collection: L363_DSMZ cell viability assay (AID 1918984); further: nearly all actives have a fitted effect of over 40% in size; further: potency means the concentration at half of the fitted maximal effect
Procedure, shortened: as §1

[3] = Quantitative High-Throughput drug screen in 47 multiple myeloma cell lines against the NCATS MIPE library collection: OCIMY7_PLB cell viability assay (AID 1918987); conditions: OCI-MY7 myeloma viability, CellTiter-Glo ATP, 48 h; viability (% of DMSO): at 45.8 µM (top of the series); further: nearly all actives have a fitted effect of over 65% in size; further: potency means the concentration at half of the fitted maximal effect
Procedure, shortened: as §1

[4] = Quantitative High-Throughput drug screen in 47 multiple myeloma cell lines against the NCATS MIPE library collection: OPM1_PLB cell viability assay (AID 1918989); further: nearly all actives have a fitted effect of over 40% in size; further: potency means the concentration at half of the fitted maximal effect
Procedure, shortened: as §1

[5] = Quantitative High-Throughput drug screen in 47 multiple myeloma cell lines against the NCATS MIPE library collection: U266_ATCC cell viability assay (AID 1919864); further: nearly all actives have a fitted effect of over 35% in size; further: potency means the concentration at half of the fitted maximal effect
Procedure, shortened: as §1

[6] = Quantitative High-Throughput drug screen in 47 multiple myeloma cell lines against the NCATS MIPE library collection: PE2_PLB cell viability assay (AID 1919869); further: nearly all actives have a fitted effect of over 35% in size; further: potency means the concentration at half of the fitted maximal effect
Procedure, shortened: as §1

[7] = Quantitative High-Throughput drug screen in 47 multiple myeloma cell lines against the NCATS MIPE library collection: KMS11_JCRBsus cell viability assay (AID 1919873); further: nearly all actives have a fitted effect of over 50% in size; further: potency means the concentration at half of the fitted maximal effect
Procedure, shortened: as §1

[8] = Quantitative High-Throughput drug screen in 47 multiple myeloma cell lines against the NCATS MIPE library collection: KMS28BM_JCRB cell viability assay (AID 1919874); further: nearly all actives have a fitted effect of over 35% in size; further: potency means the concentration at half of the fitted maximal effect
Procedure, shortened: as §1

[9] = Quantitative High-Throughput drug screen in 47 multiple myeloma cell lines against the NCATS MIPE library collection: XG6_PLB cell viability assay (AID 1919865); further: nearly all actives have a fitted effect of over 40% in size; further: potency means the concentration at half of the fitted maximal effect
Procedure, shortened: as §1

[10] = Quantitative High-Throughput drug screen in 47 multiple myeloma cell lines against the NCATS MIPE library collection: VP6_DJ cell viability assay (AID 1919867); further: nearly all actives have a fitted effect of over 40% in size; further: potency means the concentration at half of the fitted maximal effect
Procedure, shortened: as §1

[11] = Quantitative High-Throughput drug screen in 47 multiple myeloma cell lines against the NCATS MIPE library collection: PCM6_Riken cell viability assay (AID 1919870); further: nearly all actives have a fitted effect of over 30% in size; further: potency means the concentration at half of the fitted maximal effect
Procedure, shortened: as §1

[12] = Quantitative High-Throughput drug screen in 47 multiple myeloma cell lines against the NCATS MIPE library collection: KMS34_JCRB cell viability assay (AID 1918985); further: nearly all actives have a fitted effect of over 40% in size
Procedure, shortened: as §1

[13] = Quantitative High-Throughput drug screen in 47 multiple myeloma cell lines against the NCATS MIPE library collection: SKMM1_PLB cell viability assay (AID 1919863); conditions: SKMM1 myeloma viability, CellTiter-Glo ATP, 48 h; viability: stronger effect = lower value; further: nearly all actives have a fitted effect of over 35% in size; further: potency means the concentration at half of the fitted maximal effect
Procedure, shortened: as §1

[14] = Quantitative High-Throughput drug screen in 47 multiple myeloma cell lines against the NCATS MIPE library collection: RPMI8226_ATCC cell viability assay (AID 1919871); further: nearly all actives have a fitted effect of over 30% in size; further: potency means the concentration at half of the fitted maximal effect
Procedure, shortened: as §1

[15] = Quantitative High-Throughput drug screen in 47 multiple myeloma cell lines against the NCATS MIPE library collection: OPM2_DSMZ cell viability assay (AID 1919872); further: nearly all actives have a fitted effect of over 30% in size; further: potency means the concentration at half of the fitted maximal effect
Procedure, shortened: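 Steps: seed 500 cells per well; pin-transfer MIPE 4.0 library; incubate 48 h at 37C, 5% CO2, humidified; add CellTiter-Glo, 5 min room temperature; read luminescence.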

[16] = Quantitative High-Throughput drug screen in 47 multiple myeloma cell lines against the NCATS MIPE library collection: UTMC2_PLB cell viability assay (AID 1919868); conditions: CellTiter-Glo ATP luminescence, 48 h; viability (% of DMSO control): at 45.8 µM (top of the series); further: nearly all actives have a fitted effect of over 55% in size; further: potency means the concentration at half of the fitted maximal effect
Procedure, shortened: as §1

[17] = Quantitative High-Throughput drug screen in 47 multiple myeloma cell lines against the NCATS MIPE library collection: OCIMY5_PLB cell viability assay (AID 1918988); further: nearly all actives have a fitted effect of over 65% in size; further: potency means the concentration at half of the fitted maximal effect
Procedure, shortened: as §1

[18] = Quantitative High-Throughput drug screen in 47 multiple myeloma cell lines against the NCATS MIPE library collection: XG1_PLB cell viability assay (AID 1919866); further: nearly all actives have a fitted effect of over 35% in size; further: potency means the concentration at half of the fitted maximal effect
Procedure, shortened: as §1

C#Cc1cccc(Nc2ncnc3cc(OCCOC)c(OCCO)cc23)c1
active: Potency [1] 18.7 µM | Potency [2] 0.372 µM | Potency [3] 1.87 µM | Potency [4] 13.2 µM | Potency [5] 16.6 µM | Potency [6] 1.05 µM | Potency [7] 8.33 µM | Potency [8] 8.33 µM

N#CC(=Cc1ccc(O)c(O)c1)C(=O)NCc1ccccc1
active: Potency [2] 3.32 µM | Potency [3] 5.9 µM | Potency [4] 9.35 µM | Potency [5] 26.4 µM | Potency [9] 8.33 µM | Potency [10] 18.7 µM | Potency [6] 14.8 µM | Potency [11] 10.5 µM
inactive: Potency [1]

O=C(O)CCCCC(CCSCc1ccccc1)SCc1ccccc1 (configuration not stated)
inactive: Potency [1] | Potency [12] | viability [13] 120% | Potency [6] | Potency [14] | Potency [15]
active: Potency [2] 13.2 µM | Potency [10] 16.6 µM

OCc1ccccc1O[C@@H]1O[C@H](CO)[C@H](O)[C@H](O)[C@H]1O
inactive: Potency [1] | Potency [2] | Potency [4] | viability [13] 130% | Potency [5] | Potency [10] | Potency [16] | Potency [6] | Potency [11] | Potency [14] | Potency [15] | Potency [7] | Potency [8]
active: Potency [3] 26.4 µM

CCN(C(=O)c1c(O)c2c(Cl)cccc2n(C)c1=O)c1ccccc1
inactive: Potency [1] | Potency [2] | Potency [3] | Potency [17] | Potency [4] | Potency [5] | Potency [9] | Potency [18] | Potency [6] | Potency [11] | Potency [14] | Potency [15] | Potency [7] | Potency [8]

CCc1ccc(C(=O)Nc2cc(CN3CCN(C)CC3)cc(C(F)(F)F)c2)cc1C#Cc1cnc2ccnn2c1
active: Potency [1] 16.6 µM | Potency [2] 6.62 µM | Potency [3] 1.87 µM | Potency [17] 1.87 µM | Potency [13] 16.6 µM | Potency [5] 18.7 µM | Potency [9] 4.18 µM | Potency [18] 4.69 µM | Potency [10] 9.35 µM | Potency [16] 11.8 µM | Potency [11] 3.72 µM | Potency [14] 20.9 µM | Potency [8] 4.18 µM

C[C@H](NCc1ccc2c(c1)nc(NC(=O)c1ccc(-c3cn[nH]c3)s1)n2CCc1ccccc1)C(C)(C)C
active: Potency [1] 2.35 µM | Potency [2] 0.469 µM | Potency [3] 0.418 µM | Potency [17] 0.833 µM | Potency [4] 1.18 µM | Potency [13] 2.96 µM | Potency [5] 1.48 µM | Potency [9] 0.935 µM | Potency [18] 0.743 µM | Potency [10] 0.526 µM | Potency [16] 0.935 µM | Potency [14] 2.96 µM | Potency [15] 2.09 µM | Potency [7] 0.59 µM | Potency [8] 0.833 µM

O=C(NCc1ccccc1)[C@H](Cc1ccccc1)NC(=O)[C@@H]1O[C@@H]1C(=O)NCCc1ccc(O)cc1
inactive: Potency [1] | Potency [3] | viability [13] 128% | Potency [10] | Potency [15] | Potency [8]
active: Potency [2] 16.6 µM | Potency [6] 23.5 µM

c1cc(N[C@@H]2CCNC2)nc(-c2cnc3ccc(-c4cn[nH]c4)cn23)c1
active: Potency [1] 16.6 µM | Potency [2] 7.43 µM | Potency [3] 7.43 µM | Potency [17] 13.2 µM | Potency [4] 16.6 µM | Potency [13] 26.4 µM | Potency [9] 2.64 µM | Potency [18] 5.26 µM | Potency [10] 14.8 µM | Potency [16] 4.69 µM | Potency [6] 2.35 µM | Potency [11] 5.9 µM | Potency [8] 23.5 µM
inactive: Potency [14]

OCCNC1CCCc2c1[nH]c1ccc(-c3ccccc3)cc21 (configuration not stated)
active: Potency [1] 23.5 µM | Potency [2] 9.35 µM | Potency [3] 20.9 µM | Potency [17] 18.7 µM | Potency [4] 8.33 µM | Potency [13] 26.4 µM | Potency [5] 20.9 µM | Potency [9] 26.4 µM | Potency [10] 8.33 µM | Potency [6] 14.8 µM | Potency [11] 11.8 µM | Potency [14] 26.4 µM | Potency [7] 2.96 µM | Potency [8] 20.9 µM

CCCNC(=O)[C@H]1O[C@H]1C(=O)N[C@H](C(=O)N1CCC[C@@H]1C(=O)OC)C(C)CC (some centres not stated)
active: Potency [1] 7.43 µM | Potency [2] 8.33 µM | Potency [3] 3.32 µM | Potency [17] 2.64 µM | Potency [4] 18.7 µM | Potency [13] 20.9 µM | Potency [5] 10.5 µM | Potency [9] 8.33 µM | Potency [18] 14.8 µM | Potency [10] 16.6 µM | Potency [6] 4.18 µM | Potency [11] 16.6 µM | Potency [14] 20.9 µM | Potency [15] 11.8 µM | Potency [7] 23.5 µM | Potency [8] 7.43 µM

O=C(Nc1cc2cc[nH]c2cn1)c1ccccc1
active: Potency [1] 11.8 µM | Potency [2] 6.62 µM | Potency [17] 5.26 µM | Potency [4] 14.8 µM | Potency [13] 11.8 µM | Potency [5] 11.8 µM | Potency [9] 16.6 µM | Potency [18] 16.6 µM | Potency [10] 18.7 µM | Potency [16] 13.2 µM | Potency [11] 8.33 µM | Potency [14] 13.2 µM | Potency [7] 11.8 µM | Potency [8] 5.26 µM
